For eight compounds, growth results are on record in PubChem BioAssay (NCI).

The panel holds about 83,000 compounds, 20% with a hit somewhere; the sample as a whole holds those more often.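 Results are percent growth after 48 hours of single-concentration exposure. 100 means growth as in untreated cells, lower positive values show inhibition; negative values down to -100 show cell death.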 Values without a mark were called inactive. The source made the active and inactive calls. How the source made its calls: active means growth percent below 10; inactive means the rest.

Test systems include NCI-H23 lung; NCI-H226 lung; NCI-H322M lung; HOP-62 NSCLC; NCI-H460 lung; NCI-H522 lung; A549/ATCC NSCLC; 786-0 renal; COLO 205 colon; DU-145 prostate; K-562 leukemia; MALME-3M melanoma; MDA-MB-231 breast; RXF 393 renal; SF-268 CNS; SF-295 CNS; SF-539 CNS; UACC-257 melanoma; M14 melanoma.
What all share (assay): NCI-60 one-dose screen, 48 h (100 = growth as untreated, 0 = no growth, -100 = all killed)
Common to all, as to settings: 10 µM unless noted

`O=C(CCl)Nc1cc(O)c2c(c1)C(=O)c1cccc(O)c1C2=O`: the growth in the test on NCI-H23 lung was -45% (active); in the test on NCI-H226 lung, -20.6% (active); with NCI-H322M lung, 59%; in the test on HOP-62 NSCLC, -100% (active); in the test with NCI-H460 lung, -43.5% (active); in the test on NCI-H522 lung it was -89% (active). Besides, the growth in the test with A549/ATCC NSCLC was 91%; in the test on 786-0 renal, -71.5% (active); with COLO 205 colon it was -81.5% (active); in the test with DU-145 prostate, -82.5% (active); in the test on K-562 leukemia, -46.2% (active); in the test on MALME-3M melanoma it was -72.9% (active). The growth is -27.7% (active) in the test with MDA-MB-231 breast; -67.1% (active) with RXF 393 renal; -49.5% (active) with SF-268 CNS; 61.7% in the test on SF-295 CNS; -32.3% (active) with SF-539 CNS; 5.96% (active) in the test with UACC-257 melanoma. For the same compound, the growth in the test with M14 melanoma was -33.2% (active).
On to `CCN(CC)c1cc(C)c(Cc2c(OC)ccc3ccccc23)cc1C`, for which the growth in the test with NCI-H23 lung was 93.7%; with NCI-H226 lung, 92.3%; in the test with NCI-H322M lung it was 96.9%; in the test with HOP-62 NSCLC it was 85%; with NCI-H460 lung it was 95.1%; in the test with NCI-H522 lung it was 74.7%. For the same compound, the growth in the test on A549/ATCC NSCLC was 82.8%; in the test with 786-0 renal, 100%; in the test on COLO 205 colon, 96.7%; in the test with DU-145 prostate, 105%; in the test with K-562 leukemia it was 84.7%; in the test on MALME-3M melanoma, 102%. Also, the growth with MDA-MB-231 breast was 98.6%; with RXF 393 renal, 101%; in the test on SF-268 CNS it was 95.7%; in the test on SF-295 CNS, 103%; with SF-539 CNS it was 103%; with UACC-257 melanoma, 96.8%. Moreover, the growth in the test with M14 melanoma was 90.8%.
Consider `Nc1c(C(=O)C[C@@H](N)CO)ccc2c1C(=O)CCO2`, for which the growth in the test with NCI-H23 lung is 55.2%; in the test with NCI-H226 lung it was 76.3%; with NCI-H322M lung it was 16.7%; with HOP-62 NSCLC, 28.1%; in the test on NCI-H460 lung, 13%; in the test on NCI-H522 lung, 45.1%. For the same compound, the growth in the test with A549/ATCC NSCLC was 40.4%; in the test with 786-0 renal it was 78.6%; in the test on COLO 205 colon, 46.9%; in the test on DU-145 prostate, 42.9%; in the test with K-562 leukemia it was 33.4%; with MALME-3M melanoma, 48.2%. Besides, the growth with MDA-MB-231 breast is 61%; in the test with RXF 393 renal, 90.7%; in the test on SF-268 CNS, 43.6%; with SF-295 CNS, 48.3%; with SF-539 CNS, 41.3%; in the test on UACC-257 melanoma, 65.4%. Moreover, in the test on M14 melanoma, the growth was 48.6%.
`CCN1C(=O)N(CC)C2C1NC(=O)N2/N=C/C=C/c1ccccc1` (configuration not stated): the growth with NCI-H23 lung was 64.5%; in the test with NCI-H226 lung it was 74.9%; in the test with NCI-H322M lung it was 63.8%; with HOP-62 NSCLC, 41.3%; with NCI-H460 lung it was 24.4%; with NCI-H522 lung, 2.08% (active). Also, the growth in the test with A549/ATCC NSCLC was 45.4%; in the test with 786-0 renal, 33%; in the test on COLO 205 colon it was 27.4%; with DU-145 prostate, 68.1%; with K-562 leukemia, 17%; in the test with MALME-3M melanoma it was 50.6%. Also, the growth was 71.5% in the test with MDA-MB-231 breast; 32.3% in the test on RXF 393 renal; 59.7% in the test on SF-268 CNS; 34.9% in the test on SF-295 CNS; 25% in the test with SF-539 CNS; 35.8% in the test with UACC-257 melanoma. Besides, in the test on M14 melanoma, the growth is 28.5%.
On to `CN1C(=O)C(C2=NNC(c3ccccc3C(=O)O)C2)C(=O)N(C)C1=O` (configuration not stated), for which the growth in the test on NCI-H23 lung was 106%; with NCI-H226 lung it was 99.8%; in the test with NCI-H322M lung, 87.8%; in the test with HOP-62 NSCLC, 98.3%; with NCI-H460 lung, 106%; in the test on NCI-H522 lung, 83.7%. The growth was 98.6% in the test with A549/ATCC NSCLC; 101% with 786-0 renal; 108% in the test on COLO 205 colon; 113% with DU-145 prostate; 94.1% in the test on K-562 leukemia; 111% in the test with MALME-3M melanoma. In addition, the growth is 109% in the test on MDA-MB-231 breast; 106% in the test with RXF 393 renal; 98.8% in the test on SF-268 CNS; 101% in the test on SF-295 CNS; 108% in the test with SF-539 CNS; 97.1% with UACC-257 melanoma. Moreover, the growth with M14 melanoma is 103%.
Regarding `Cc1nn(-c2cccc(Cl)c2)c(C)c1N=Nc1ccc(Br)cc1`, the growth with NCI-H23 lung is 96.9%; with NCI-H226 lung, 101%; in the test with NCI-H322M lung, 102%; in the test on HOP-62 NSCLC it was 86.9%; with NCI-H460 lung, 103%; with NCI-H522 lung it was 68.6%. The growth in the test on A549/ATCC NSCLC was 66.1%; with 786-0 renal, 89.7%; in the test with COLO 205 colon, 102%; in the test on DU-145 prostate, 101%; in the test with K-562 leukemia, 89.2%; in the test on MALME-3M melanoma, 95.1%. The growth was 93.1% in the test with MDA-MB-231 breast; 110% in the test with RXF 393 renal; 96.5% in the test on SF-268 CNS; 91.8% in the test with SF-295 CNS; 90.7% with SF-539 CNS; 53.2% in the test with UACC-257 melanoma. Also, the growth with M14 melanoma is 95.6%.
For `Cc1ccncc1NC=O`, the growth in the test with NCI-H23 lung was 101%; in the test on NCI-H226 lung, 101%; in the test on NCI-H322M lung, 102%; in the test with HOP-62 NSCLC, 109%; in the test with NCI-H460 lung it was 106%; in the test on NCI-H522 lung, 99.1%. Further, the growth is 102% in the test on A549/ATCC NSCLC; 103% in the test on 786-0 renal; 110% with COLO 205 colon; 113% in the test on DU-145 prostate; 107% in the test with K-562 leukemia; 105% with MALME-3M melanoma. Further, the growth in the test on MDA-MB-231 breast was 110%; in the test with RXF 393 renal, 111%; with SF-268 CNS, 104%; with SF-295 CNS, 104%; in the test with SF-539 CNS, 102%; in the test with UACC-257 melanoma, 106%. Also, the growth with M14 melanoma is 96.4%.
On to `CC(C)c1cccc(C#N)c1`, for which the growth in the test on NCI-H23 lung is 92.8%; in the test with NCI-H226 lung, 101%; in the test on NCI-H322M lung, 109%; in the test with HOP-62 NSCLC, 111%; in the test with NCI-H460 lung, 103%; in the test on NCI-H522 lung, 107%. Besides, the growth in the test on A549/ATCC NSCLC was 93.5%; in the test with 786-0 renal, 102%; in the test on COLO 205 colon, 115%; in the test on DU-145 prostate, 104%; in the test with K-562 leukemia it was 109%; in the test with MALME-3M melanoma, 113%. The growth was 102% in the test on MDA-MB-231 breast; 102% in the test on RXF 393 renal; 107% with SF-268 CNS; 107% in the test on SF-295 CNS; 109% in the test on SF-539 CNS; 93.4% in the test with UACC-257 melanoma. Also, the growth in the test on M14 melanoma was 95.2%.
